Common to all, as to test: DAPPL (digital affinity profiling via proximity ligation, sequencing); 10 mM Tris-HCl pH 7.5, 50 mM NaCl, 1 mM DTT, 4% glycerol, room temperature, 30 min; GST-TFs on glutathione beads, 16-mer random dsDNA library, 0.1% formaldehyde crosslink after washing; high values mean tight binding
What all share (settings): protein: recombinant; tags: N-terminal GST; dsDNA, one strand shown

The target of one assay is T1, ELK1 (Homo sapiens, UniProt P19419 1-428).
T1 sequence: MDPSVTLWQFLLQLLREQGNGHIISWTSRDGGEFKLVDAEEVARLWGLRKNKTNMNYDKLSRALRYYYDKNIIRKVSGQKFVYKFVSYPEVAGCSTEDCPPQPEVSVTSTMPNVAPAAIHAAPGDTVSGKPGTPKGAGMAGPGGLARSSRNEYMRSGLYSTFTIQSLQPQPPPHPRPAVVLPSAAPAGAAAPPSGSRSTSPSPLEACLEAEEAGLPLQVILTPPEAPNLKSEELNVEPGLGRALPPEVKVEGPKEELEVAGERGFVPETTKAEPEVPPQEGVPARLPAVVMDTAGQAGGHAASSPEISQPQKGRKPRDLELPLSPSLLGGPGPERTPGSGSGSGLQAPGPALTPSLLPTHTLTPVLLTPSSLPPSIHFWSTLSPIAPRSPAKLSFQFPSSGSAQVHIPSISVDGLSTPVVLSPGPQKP
An outline of the steps:
(§1)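 Each value of binding signal is a hexamer's read frequency for a factor divided by the same hexamer's frequency in the tag-only sample. Barcoded, bead-captured GST fusions of human transcription factors made in yeast were pooled with that sample and incubated with 200 nmole of a random double-stranded 16-mer DNA library in Tris/NaCl/DTT/glycerol buffer at room temperature for 30 min. Washing, 0.1% formaldehyde crosslinking, proximity ligation, PCR and Illumina NextSeq500 sequencing followed.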

The target of another assay is T2, GABPA (Homo sapiens, UniProt Q06546 1-454).
T2 sequence: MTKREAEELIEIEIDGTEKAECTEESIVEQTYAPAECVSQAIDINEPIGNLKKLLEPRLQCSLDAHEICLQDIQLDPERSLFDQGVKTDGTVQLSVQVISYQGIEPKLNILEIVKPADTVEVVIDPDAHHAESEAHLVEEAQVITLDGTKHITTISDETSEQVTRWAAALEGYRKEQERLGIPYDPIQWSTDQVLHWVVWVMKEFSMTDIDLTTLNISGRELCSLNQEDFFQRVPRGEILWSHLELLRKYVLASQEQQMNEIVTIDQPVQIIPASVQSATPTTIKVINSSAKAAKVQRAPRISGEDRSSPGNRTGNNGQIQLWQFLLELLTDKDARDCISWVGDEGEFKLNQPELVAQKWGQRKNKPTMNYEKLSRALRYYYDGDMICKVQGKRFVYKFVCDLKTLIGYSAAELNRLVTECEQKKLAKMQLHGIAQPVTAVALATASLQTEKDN
An outline of the steps: as §1

The next assay deals with T3, ERG (Homo sapiens, UniProt P11308 1-479).
T3 sequence: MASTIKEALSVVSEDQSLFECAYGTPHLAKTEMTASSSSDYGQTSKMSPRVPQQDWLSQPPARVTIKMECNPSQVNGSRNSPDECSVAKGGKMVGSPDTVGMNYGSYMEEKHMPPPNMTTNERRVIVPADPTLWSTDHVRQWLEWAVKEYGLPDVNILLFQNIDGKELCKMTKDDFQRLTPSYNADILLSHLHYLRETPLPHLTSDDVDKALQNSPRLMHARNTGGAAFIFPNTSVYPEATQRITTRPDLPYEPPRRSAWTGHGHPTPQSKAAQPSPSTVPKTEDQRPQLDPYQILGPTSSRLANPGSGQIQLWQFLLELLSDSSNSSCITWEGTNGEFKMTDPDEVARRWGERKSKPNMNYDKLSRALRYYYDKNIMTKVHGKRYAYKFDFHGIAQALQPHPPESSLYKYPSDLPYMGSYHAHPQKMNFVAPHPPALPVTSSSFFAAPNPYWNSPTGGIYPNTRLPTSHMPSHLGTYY
The gist of the method:
as §1

In the next assay the target is ELF1 (Homo sapiens, UniProt P32519 1-619). An outline of the steps:
as §1

The next assay concerns the target T4, EHF (Homo sapiens, UniProt Q9NZC4 1-300).
T4 sequence: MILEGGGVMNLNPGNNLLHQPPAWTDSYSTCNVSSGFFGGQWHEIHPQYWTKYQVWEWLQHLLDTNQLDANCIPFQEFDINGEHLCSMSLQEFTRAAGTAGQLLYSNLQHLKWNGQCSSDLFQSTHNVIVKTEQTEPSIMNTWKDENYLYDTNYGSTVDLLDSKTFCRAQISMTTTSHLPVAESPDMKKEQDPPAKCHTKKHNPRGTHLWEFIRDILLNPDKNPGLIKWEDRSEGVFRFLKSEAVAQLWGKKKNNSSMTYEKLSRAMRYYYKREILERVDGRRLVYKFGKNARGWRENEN
The gist of the method:
as §1

A further assay concerns the target SPI1 (Homo sapiens, UniProt P17947 1-270). The gist of the method: as §1
The next assay deals with SPIB (Homo sapiens, UniProt Q01892 1-262). An outline of the steps: as §1
Sequence of SPIB (Q01892 whole entry): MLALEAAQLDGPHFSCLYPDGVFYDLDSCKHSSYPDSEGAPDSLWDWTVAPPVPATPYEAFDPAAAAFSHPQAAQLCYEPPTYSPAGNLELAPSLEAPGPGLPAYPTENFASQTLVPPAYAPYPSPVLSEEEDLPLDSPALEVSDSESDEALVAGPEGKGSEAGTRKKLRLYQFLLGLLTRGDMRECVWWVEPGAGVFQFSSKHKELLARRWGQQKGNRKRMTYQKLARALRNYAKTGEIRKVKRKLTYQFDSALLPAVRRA
For another assay, the target named is ETV5 (Homo sapiens, UniProt P41161 1-510). An outline of the steps: as §1
Sequence of ETV5 (P41161 whole entry): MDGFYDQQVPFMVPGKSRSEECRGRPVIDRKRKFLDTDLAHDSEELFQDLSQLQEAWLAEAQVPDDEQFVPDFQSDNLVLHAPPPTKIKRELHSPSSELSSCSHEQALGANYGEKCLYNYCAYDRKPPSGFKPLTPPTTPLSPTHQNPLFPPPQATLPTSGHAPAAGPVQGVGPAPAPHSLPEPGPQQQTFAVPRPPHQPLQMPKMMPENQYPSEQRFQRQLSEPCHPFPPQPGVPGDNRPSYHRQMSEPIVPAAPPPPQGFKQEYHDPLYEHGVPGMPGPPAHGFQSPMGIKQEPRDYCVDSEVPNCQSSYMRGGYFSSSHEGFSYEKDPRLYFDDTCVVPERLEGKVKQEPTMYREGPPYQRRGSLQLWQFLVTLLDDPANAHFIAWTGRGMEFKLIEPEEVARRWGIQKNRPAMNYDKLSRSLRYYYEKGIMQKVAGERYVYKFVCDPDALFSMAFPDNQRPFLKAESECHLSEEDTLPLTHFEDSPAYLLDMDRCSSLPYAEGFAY
The target in the next assay is T5, SPIC (Homo sapiens, UniProt Q8N5J4 1-248).
T5 sequence: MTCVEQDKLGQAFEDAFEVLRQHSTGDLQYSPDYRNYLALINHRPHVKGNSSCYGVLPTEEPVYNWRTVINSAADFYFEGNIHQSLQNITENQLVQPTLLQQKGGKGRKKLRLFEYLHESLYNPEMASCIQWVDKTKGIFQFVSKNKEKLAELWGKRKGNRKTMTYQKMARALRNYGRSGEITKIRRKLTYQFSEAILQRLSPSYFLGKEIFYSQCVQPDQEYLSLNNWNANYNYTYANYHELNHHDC
An outline of the steps: as §1

The target in a further assay is T6, ELF3 (Homo sapiens, UniProt P78545 1-371).
T6 sequence: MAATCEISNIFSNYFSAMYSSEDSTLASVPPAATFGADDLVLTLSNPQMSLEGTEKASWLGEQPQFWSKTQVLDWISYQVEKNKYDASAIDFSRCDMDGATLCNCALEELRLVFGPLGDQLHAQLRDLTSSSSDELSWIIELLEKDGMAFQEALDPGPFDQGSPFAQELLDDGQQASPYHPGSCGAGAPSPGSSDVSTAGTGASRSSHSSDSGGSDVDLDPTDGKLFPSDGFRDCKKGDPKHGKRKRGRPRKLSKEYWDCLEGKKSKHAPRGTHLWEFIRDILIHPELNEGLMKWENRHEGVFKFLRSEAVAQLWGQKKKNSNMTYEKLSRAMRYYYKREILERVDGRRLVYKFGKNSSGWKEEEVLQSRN
An outline of the steps:
as §1

The next assay addresses ETV1 (Homo sapiens, UniProt P50549 1-477). An outline of the steps: as §1
Another assay has as its target T7, ERF (Homo sapiens, UniProt P50548 1-548).
T7 sequence: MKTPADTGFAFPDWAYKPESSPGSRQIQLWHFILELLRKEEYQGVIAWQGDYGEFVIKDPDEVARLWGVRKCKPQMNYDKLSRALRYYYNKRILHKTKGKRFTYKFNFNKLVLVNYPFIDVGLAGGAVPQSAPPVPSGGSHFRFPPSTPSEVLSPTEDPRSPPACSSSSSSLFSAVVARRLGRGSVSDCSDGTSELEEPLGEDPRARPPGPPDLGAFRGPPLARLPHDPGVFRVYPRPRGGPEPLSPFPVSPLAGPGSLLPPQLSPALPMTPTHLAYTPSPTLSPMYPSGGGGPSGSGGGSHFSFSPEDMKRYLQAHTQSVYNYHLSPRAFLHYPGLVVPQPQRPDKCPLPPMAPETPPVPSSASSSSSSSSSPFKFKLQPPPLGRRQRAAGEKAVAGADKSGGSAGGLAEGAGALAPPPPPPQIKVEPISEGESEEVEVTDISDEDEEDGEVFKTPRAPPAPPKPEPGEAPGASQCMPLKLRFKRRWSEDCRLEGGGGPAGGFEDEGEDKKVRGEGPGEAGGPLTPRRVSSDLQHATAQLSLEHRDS
An outline of the steps: as §1

The target in a further assay is T8, ETV3L (Homo sapiens, UniProt Q6ZN32 1-361).
T8 sequence: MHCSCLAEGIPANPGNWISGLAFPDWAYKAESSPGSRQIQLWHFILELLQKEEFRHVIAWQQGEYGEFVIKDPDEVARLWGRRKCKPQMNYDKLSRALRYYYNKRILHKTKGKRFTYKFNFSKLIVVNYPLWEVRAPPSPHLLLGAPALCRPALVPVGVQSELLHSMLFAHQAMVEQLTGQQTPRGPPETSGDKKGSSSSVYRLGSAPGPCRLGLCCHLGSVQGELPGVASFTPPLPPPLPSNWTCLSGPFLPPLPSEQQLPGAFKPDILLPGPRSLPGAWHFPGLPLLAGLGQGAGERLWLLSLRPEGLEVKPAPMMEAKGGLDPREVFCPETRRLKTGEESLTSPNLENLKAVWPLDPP
An outline of the steps:
as §1

The next assay deals with T9, ETS2 (Homo sapiens, UniProt P15036 1-469).
T9 sequence: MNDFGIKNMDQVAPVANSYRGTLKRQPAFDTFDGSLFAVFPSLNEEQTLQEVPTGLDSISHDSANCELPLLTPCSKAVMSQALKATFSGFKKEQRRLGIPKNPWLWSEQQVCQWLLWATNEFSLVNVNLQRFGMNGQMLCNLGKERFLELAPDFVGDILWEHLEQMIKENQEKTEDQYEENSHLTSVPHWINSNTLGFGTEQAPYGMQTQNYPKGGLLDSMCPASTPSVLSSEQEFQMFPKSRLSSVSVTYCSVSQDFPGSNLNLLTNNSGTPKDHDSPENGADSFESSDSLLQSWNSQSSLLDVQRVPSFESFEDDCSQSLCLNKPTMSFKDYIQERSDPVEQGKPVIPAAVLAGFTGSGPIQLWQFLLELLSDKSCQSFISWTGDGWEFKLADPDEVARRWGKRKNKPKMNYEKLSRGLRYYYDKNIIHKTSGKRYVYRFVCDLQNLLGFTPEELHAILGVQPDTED
The gist of the method: as §1

Another assay deals with T10, SPDEF (Homo sapiens, UniProt O95238 1-335).
T10 sequence: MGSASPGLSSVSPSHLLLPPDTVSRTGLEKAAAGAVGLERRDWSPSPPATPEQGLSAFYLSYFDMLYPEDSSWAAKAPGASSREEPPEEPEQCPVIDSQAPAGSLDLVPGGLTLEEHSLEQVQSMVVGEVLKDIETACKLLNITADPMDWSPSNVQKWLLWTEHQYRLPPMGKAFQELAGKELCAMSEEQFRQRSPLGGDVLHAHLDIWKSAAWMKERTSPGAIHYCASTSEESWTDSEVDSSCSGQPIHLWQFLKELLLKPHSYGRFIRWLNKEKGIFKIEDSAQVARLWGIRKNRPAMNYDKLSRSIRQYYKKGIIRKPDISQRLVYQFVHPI
An outline of the steps:
as §1

For another assay, the target named is T11, ETV3 (Homo sapiens, UniProt P41162-2 1-143).
T11 sequence: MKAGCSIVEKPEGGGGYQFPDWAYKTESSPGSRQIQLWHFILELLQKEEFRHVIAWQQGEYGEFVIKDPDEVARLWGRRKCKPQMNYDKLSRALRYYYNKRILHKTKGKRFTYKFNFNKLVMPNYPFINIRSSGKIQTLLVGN
The gist of the method:
as §1

The next assay has as its target ETV6 (Homo sapiens, UniProt P41212 1-452). An outline of the steps: as §1
The next assay concerns the target T12, ELK4 (Homo sapiens, UniProt P28324-2 1-405).
T12 sequence: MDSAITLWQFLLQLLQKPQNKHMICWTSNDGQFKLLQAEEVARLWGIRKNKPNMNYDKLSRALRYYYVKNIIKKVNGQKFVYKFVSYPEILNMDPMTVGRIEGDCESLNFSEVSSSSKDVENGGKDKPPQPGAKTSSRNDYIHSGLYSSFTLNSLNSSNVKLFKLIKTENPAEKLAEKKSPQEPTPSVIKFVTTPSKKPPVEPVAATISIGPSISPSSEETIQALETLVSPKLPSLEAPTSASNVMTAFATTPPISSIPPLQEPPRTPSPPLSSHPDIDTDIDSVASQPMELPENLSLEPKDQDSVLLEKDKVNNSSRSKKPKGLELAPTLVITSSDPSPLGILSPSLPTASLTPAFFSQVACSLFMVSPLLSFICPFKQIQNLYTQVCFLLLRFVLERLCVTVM
An outline of the steps: as §1

For the next assay, the target named is T13, ETV7 (Homo sapiens, UniProt Q9Y603 1-341).
T13 sequence: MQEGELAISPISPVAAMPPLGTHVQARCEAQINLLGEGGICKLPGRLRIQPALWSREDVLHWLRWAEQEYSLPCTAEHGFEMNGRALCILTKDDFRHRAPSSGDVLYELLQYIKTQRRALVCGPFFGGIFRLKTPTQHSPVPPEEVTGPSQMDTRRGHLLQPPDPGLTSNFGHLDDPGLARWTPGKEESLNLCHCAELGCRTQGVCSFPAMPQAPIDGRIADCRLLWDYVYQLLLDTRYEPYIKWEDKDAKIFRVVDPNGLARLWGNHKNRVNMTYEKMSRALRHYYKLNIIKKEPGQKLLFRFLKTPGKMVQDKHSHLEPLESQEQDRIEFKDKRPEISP
An outline of the steps:
as §1

Sequence of ETV1 (P50549 whole entry): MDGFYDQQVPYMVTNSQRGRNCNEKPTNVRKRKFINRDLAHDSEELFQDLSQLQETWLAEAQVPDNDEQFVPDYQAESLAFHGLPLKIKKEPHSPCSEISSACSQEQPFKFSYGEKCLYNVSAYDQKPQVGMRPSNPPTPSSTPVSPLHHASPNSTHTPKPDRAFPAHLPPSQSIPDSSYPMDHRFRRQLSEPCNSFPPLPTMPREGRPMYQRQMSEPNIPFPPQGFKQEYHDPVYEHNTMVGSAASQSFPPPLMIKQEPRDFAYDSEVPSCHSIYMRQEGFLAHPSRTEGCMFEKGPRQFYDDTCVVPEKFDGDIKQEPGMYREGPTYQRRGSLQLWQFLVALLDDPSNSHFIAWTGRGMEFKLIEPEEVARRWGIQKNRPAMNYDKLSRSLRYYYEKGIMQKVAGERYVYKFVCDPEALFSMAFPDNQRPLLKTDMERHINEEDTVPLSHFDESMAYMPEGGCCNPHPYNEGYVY
Sequence of ELF1 (P32519 whole entry): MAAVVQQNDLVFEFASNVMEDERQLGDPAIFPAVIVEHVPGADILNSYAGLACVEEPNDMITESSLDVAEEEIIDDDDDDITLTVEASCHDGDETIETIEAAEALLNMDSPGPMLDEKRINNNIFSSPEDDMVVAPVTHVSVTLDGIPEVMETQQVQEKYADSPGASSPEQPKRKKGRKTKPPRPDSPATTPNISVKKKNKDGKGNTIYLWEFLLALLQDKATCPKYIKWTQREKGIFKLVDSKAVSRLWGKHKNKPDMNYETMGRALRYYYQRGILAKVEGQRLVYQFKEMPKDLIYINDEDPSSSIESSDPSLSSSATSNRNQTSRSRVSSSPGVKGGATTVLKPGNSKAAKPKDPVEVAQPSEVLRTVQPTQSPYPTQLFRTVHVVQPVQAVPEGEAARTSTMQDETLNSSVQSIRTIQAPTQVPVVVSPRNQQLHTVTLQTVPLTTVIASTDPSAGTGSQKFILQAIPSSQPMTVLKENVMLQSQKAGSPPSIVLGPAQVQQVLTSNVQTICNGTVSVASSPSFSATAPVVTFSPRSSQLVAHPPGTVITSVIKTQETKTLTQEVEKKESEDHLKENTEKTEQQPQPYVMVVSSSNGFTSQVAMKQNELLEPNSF
Sequence of ETV6 (P41212 whole entry): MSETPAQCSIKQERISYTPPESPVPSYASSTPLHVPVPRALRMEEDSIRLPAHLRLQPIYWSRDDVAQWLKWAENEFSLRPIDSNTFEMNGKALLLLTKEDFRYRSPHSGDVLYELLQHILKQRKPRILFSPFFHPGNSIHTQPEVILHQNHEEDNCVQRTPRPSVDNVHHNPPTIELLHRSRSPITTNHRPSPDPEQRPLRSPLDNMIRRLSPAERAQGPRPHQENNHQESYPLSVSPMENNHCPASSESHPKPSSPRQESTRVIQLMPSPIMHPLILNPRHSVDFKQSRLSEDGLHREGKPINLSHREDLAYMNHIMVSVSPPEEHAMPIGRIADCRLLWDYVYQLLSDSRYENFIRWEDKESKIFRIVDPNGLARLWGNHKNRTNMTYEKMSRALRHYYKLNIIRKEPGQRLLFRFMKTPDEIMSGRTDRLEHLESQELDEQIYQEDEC

As to AACGCA, the binding signal with ELK1 was 1.03 fold enrichment (6-mer frequency, TF over GST control); with GABPA, 1.06 fold enrichment (6-mer frequency, TF over GST control); in the assay with ERG it was 1.13 fold enrichment (6-mer frequency, TF over GST control); in the assay with ELF1, 1.06 fold enrichment (6-mer frequency, TF over GST control); with EHF it was 1.04 fold enrichment (6-mer frequency, TF over GST control); in the assay with SPI1 it was 1.06 fold enrichment (6-mer frequency, TF over GST control). In addition, the binding signal was 1.04 fold enrichment (6-mer frequency, TF over GST control) with SPIB; 1.09 fold enrichment (6-mer frequency, TF over GST control) with ETV5; 1.02 fold enrichment (6-mer frequency, TF over GST control) with SPIC; 1.03 fold enrichment (6-mer frequency, TF over GST control) in the assay with ELF3; 1.09 fold enrichment (6-mer frequency, TF over GST control) with ETV1; 1.16 fold enrichment (6-mer frequency, TF over GST control) with ERF. Further, the binding signal in the assay with ETV3L was 1.03 fold enrichment (6-mer frequency, TF over GST control); in the assay with ETS2, 1.1 fold enrichment (6-mer frequency, TF over GST control); in the assay with SPDEF, 1.05 fold enrichment (6-mer frequency, TF over GST control); in the assay with ETV3, 1.03 fold enrichment (6-mer frequency, TF over GST control); in the assay with ETV6, 1.06 fold enrichment (6-mer frequency, TF over GST control).

As to CGAGGT, the binding signal in the assay with ETV5 is 1.01 fold enrichment (6-mer frequency, TF over GST control); with ELK4 it was 1.06 fold enrichment (6-mer frequency, TF over GST control); with ETV7 it was 1.02 fold enrichment (6-mer frequency, TF over GST control).

(Values after paper PMC7862700, “An all-to-all approach to the identification of sequence-specific readers for epigenetic DNA modifications on cytosine”.)
